Drawing on PubChem BioAssay (Tox21), this text covers Potency and outcome for eight compounds.

A short description of assay [1]: Nuclear factor erythroid 2-related factor 2/antioxidant responsive element (Nrf2/ARE) small molecule agonists: qHTS cell viability counter screen in human keratinocytes (AID 1919968; active = well fitted curve in the direction sought with a large enough effect in the repeat runs; an effect the other way counts as inactive or inconclusive; note: nearly all actives have a fitted effect of over 55% in size; note: potency is the fitted concentration of half-maximal effect). The essentials: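 Cells of the KeratinoSens line were plated at 1,500 per well and left for 5 h before compound transfer from DMSO stocks. After a 23 h incubation (37 C, 5% CO2), CellTiter-Fluor was added. Signal was taken as fluorescence intensity 1 h later.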

Assay [2] can be described thus: Nuclear factor erythroid 2-related factor 2/antioxidant responsive element (Nrf2/ARE) small molecule agonists: luciferase reporter gene qHTS assay in human keratinocytes (AID 1919969). Note: nearly all actives have a fitted effect of over 35% in size. Background: A reporter such as luciferase makes a cellular process visible.
For assay [3], the target named is KiSS-1 receptor (Homo sapiens) (UniProt Q969F8). Description: Human kisspeptin (KISS1R) small molecule agonists, calcium flux assay in KISS1R-HEK293 cells (AID 1920064; active = well fitted curve in the direction sought with a large enough effect in the repeat runs; an effect the other way counts as inactive or inconclusive). Summed up:
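Cell line: HEK293, stable human KISS1R. Dye loading 1 h at 37 C after 18 h culture. Read: kinetic fluorescence, 480/540 nm, 3 min at 1 s intervals.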

The nature of assay [4]: G protein-coupled receptor (GPCR) small molecule agonists, calcium flux assay: HEK293 wild type cell line counter screen (AID 1920065). The essentials: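 Tox21 10K compounds, 15 concentrations each in triplicate, pin-transferred in DMSO onto dye-loaded cells; kinetic read at 480/540 nm for 3 min, 1 s intervals.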
Assay [5] is described as follows: p53 small molecule agonists, cell-based qHTS assay with human liver microsomes (AID 1963577). Summed up:
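Cells carrying a p53-responsive bla reporter were rested 5 h (37 C, 5% CO2) before compound transfer. Human liver microsomes plus NADPH, 0.5 mg/mL final apiece, supplied metabolism during the 16 h 37 C exposure.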
A general note: In qHTS, concentration-response curves come from the screen itself.

A short description of assay [6]: p53 small molecule agonists, cell-based qHTS assay with rat liver microsomes (AID 1963578). Summed up:
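Fluorescence from a beta-lactamase reporter under a p53 response element was measured after cells had been incubated 16 h at 37 C with test compound and rat liver microsomes plus NADPH (0.5 mg/mL final each).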

The nature of assay [7]: p53 small molecule agonists, cell-based qHTS assay with human liver microsomes: qHTS cell viability counter screen (AID 1963579). Note: nearly all actives have a fitted effect of over 45% in size. Summed up:
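Seed p53RE-bla cells at 4,000 per well; incubate 5 h at 37 C; add compound, human liver microsomes and NADPH; incubate 16 h at 37 C; add CellTiter-Glo; after 30 min at room temperature, read luminescence.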

Assay [8] in a line: p53 small molecule agonists, cell-based qHTS assay with rat liver microsomes: qHTS cell viability counter screen (AID 1963580). Note: nearly all actives have a fitted effect of over 45% in size. The essentials:
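Cytotoxicity counter screen: intracellular ATP read by CellTiter-Glo luminescence in the p53 reporter wells. HCT-116 p53RE-bla cells were treated for 16 h at 37 C alongside rat liver microsomes and NADPH, each 0.5 mg/mL final.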

The nature of assay [9]: p53 small molecule agonists, cell-based qHTS assay (AID 1963582; active = well fitted activation curve with a large enough effect in the signal ratio in the repeat runs, not every such curve was filed as active; the % refers to the signal ratio). Summed up: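 16 h compound exposure (37 C) of p53 response element–bla cells, preceded by 5 h recovery at 37 C/5% CO2; read-out via LiveBLAzer B/G FRET substrate, 2 h RT, fluorescence intensity.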
The target of assay [10] is 5-hydroxytryptamine receptor 2A (Homo sapiens) (UniProt P28223). Put plainly: 5-hydroxytryptamine receptor 2A (HTR2A) small molecule agonists, cell-based qHTS assay (AID 1963587). Note: nearly all actives have a fitted effect of over 30% in size. The essentials:
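Kinetic calcium-flux fluorescence (2 min, 1 sec intervals) after compound addition in agonist mode. HTR2A-CHO cells were cultured 18 h, then dye-loaded 1 h at 37 C.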

Assay [11] concerns the target Muscarinic acetylcholine receptor M1 (Homo sapiens) (UniProt P11229). Put plainly: Cholinergic receptor muscarinic 1 (CHRM1) small molecule agonists, cell-based qHTS assay (AID 1963589). Note: nearly all actives have a fitted effect of over 35% in size. The essentials: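 Homogeneous fluorescence calcium flux, agonist mode. Human M1-expressing CHO cells; compound dosed at 15 concentrations, three independent runs; signal sampled every 1 sec.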

Assay [12] in a line: cAMP Responsive Elements (CRE) small molecule agonists, cell-based qHTS assay (AID 1963590). The essentials:
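HEK 293T cells stably bearing CRE-bla were plated at 2,000 cells per well and rested 18 h. Compounds, positive controls or DMSO were added for 3 h at 37 C. LiveBLAzer B/G substrate was then loaded for 2 h at room temperature.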

Assay [13] in a line: cAMP Responsive Elements (CRE) small molecule antagonists, cell-based qHTS assay (AID 1963591; active = well fitted inhibition curve with a large enough effect in the signal ratio in the repeat runs, not every such curve was filed as active; the % refers to the signal ratio). Summed up:
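First, CRE-bla HEK293T cells settled 18 h at 37 C. Next, compound and 0.25 uM final NKH477 were applied for 3 h. Last, LiveBLAzer B/G substrate was loaded for 2 h at room temperature.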

The target of assay [14] is Beta-2 adrenergic receptor (Homo sapiens) (UniProt P07550). Put plainly: Adrenergic beta2 receptor (ADRB2) small molecule agonists, cell-based qHTS assay (AID 1963593).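 Note: CHO cells stably overexpressing human ADRB2.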 The essentials: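 CHO cells stably over-expressing ADRB2 were plated overnight at 37C, then dosed with compounds plus a stimulation mix containing 100uM IBMX and 25uM Ro-20-1724 for 0.5hr at room temperature. cAMP was measured by HTRF competition, 1hr.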
Chain of Beta-2 adrenergic receptor (Homo sapiens) (P07550 whole entry, looked up): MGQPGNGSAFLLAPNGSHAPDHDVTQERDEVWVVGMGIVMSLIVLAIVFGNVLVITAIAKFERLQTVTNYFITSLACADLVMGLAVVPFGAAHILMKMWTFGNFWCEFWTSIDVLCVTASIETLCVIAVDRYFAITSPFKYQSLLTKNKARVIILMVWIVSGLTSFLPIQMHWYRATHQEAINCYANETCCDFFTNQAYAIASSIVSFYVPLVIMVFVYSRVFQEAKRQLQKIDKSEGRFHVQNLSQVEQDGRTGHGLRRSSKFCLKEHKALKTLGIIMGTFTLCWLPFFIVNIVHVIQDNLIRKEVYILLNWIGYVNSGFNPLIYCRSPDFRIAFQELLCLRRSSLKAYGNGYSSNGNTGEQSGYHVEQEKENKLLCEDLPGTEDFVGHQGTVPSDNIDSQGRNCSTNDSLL

The target of assay [15] is D(2) dopamine receptor (Homo sapiens) (UniProt P14416). Description: Dopamine D2 receptor (DRD2) small molecule agonists, cell-based qHTS assay (AID 1963594). Note: nearly all actives have a fitted effect of over 35% in size. Note: potency is the fitted concentration of half-maximal effect. The essentials: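 cAMP accumulation in DRD2-HEK293 cells measured by HTRF after 1 h detection; compounds added 10 min before NKH477 (200nM […]) forskolin-analogue stimulation, 30 min at room temperature, with Ro20-1724 present at 0.1 mM final.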
Chain of D(2) dopamine receptor (Homo sapiens) (P14416 whole entry, looked up): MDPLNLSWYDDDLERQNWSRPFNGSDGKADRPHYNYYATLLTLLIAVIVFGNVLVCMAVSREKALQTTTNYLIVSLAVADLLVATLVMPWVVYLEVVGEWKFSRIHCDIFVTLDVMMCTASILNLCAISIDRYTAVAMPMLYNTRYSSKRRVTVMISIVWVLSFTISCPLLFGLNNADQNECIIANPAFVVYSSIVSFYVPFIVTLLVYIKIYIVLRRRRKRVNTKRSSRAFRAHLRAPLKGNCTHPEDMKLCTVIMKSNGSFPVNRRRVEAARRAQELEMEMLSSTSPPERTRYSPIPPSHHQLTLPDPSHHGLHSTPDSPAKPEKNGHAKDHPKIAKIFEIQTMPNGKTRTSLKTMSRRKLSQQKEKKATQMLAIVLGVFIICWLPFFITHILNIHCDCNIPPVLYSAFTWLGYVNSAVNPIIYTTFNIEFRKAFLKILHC

For assay [16] the target is unchanged. Description: Dopamine D2 receptor (DRD2) small molecule antagonists, cell-based qHTS assay (AID 1963595; active = well fitted inhibition curve with a large enough effect in the signal ratio in the repeat runs, with a control signal flat; the % refers to the signal ratio; note: potency is the fitted concentration of half-maximal effect). Summed up: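 Antagonist mode in DRD2-HEK293 cells: after compound addition with 0.1 mM Ro20-1724, cells received quinpirole (12 nM) and NKH477 (200 nM) for 30 min at room temperature; HTRF cAMP read after 1 h detection.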
Assay [17] addresses 5-hydroxytryptamine receptor 2A (Homo sapiens) (UniProt P28223). Put plainly: 5-hydroxytryptamine receptor 2A (HTR2A) small molecule antagonists, cell-based qHTS assay (AID 1963586). Note: nearly all actives have a fitted effect of over 45% in size. The essentials: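 CHO cells stably expressing human HTR2A were plated for 18 h at 37 C, then loaded with calcium dye for 1 h. Compounds were preincubated 5 min at room temperature before DOI (4 nM solution) was added. Kinetic fluorescence was read for 3 min.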

Assay [18] has as its target Muscarinic acetylcholine receptor M1 (Homo sapiens) (UniProt P11229). Put plainly: Cholinergic receptor muscarinic 1 (CHRM1) small molecule antagonists, cell-based qHTS assay (AID 1963588). Note: nearly all actives have a fitted effect of over 40% in size. The essentials:
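Compounds were tested at 15 concentrations in three independent runs. Dye-loaded CHRM1-CHO cells were exposed 5 min at room temperature before stimulation by acetylcholine added at 50nM. Intracellular calcium was read kinetically on FDSS for 3 min.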

In assay [19] the target is Beta-2 adrenergic receptor (Homo sapiens) (UniProt P07550). Put plainly: Adrenergic beta2 receptor (ADRB2) small molecule antagonists, cell-based qHTS assay (AID 1963592). Note: series mostly up to about 92 µM; nearly all actives have a fitted effect of over 50% in size. Summed up: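 Assay format: CHO-ADRB2 cells, 18-20hr seeding at 37C/5% CO2, then compound plus 1nM isoproterenol agonist mix for 0.5hr RT. Homogeneous time-resolved fluorescence cAMP detection after 1hr, expressed as 665/615 nm ratio.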

Assay [20] can be described thus: p53 small molecule agonists, cell-based qHTS assay: qHTS cell viability counter screen (AID 1963581). Note: nearly all actives have a fitted effect of over 45% in size. Summed up:
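ATP content measured by luminescence in HCT-116 p53RE-bla cells treated 16 h at 37 C, same wells as the reporter screen.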

Unmarked numbers belong to inactive results. Records with an inconclusive call do not appear. Activity calls are given as the source filed them. Unless noted, calls come from the whole dose curve.

Chain of 5-hydroxytryptamine receptor 2A (Homo sapiens) (P28223 whole entry, looked up): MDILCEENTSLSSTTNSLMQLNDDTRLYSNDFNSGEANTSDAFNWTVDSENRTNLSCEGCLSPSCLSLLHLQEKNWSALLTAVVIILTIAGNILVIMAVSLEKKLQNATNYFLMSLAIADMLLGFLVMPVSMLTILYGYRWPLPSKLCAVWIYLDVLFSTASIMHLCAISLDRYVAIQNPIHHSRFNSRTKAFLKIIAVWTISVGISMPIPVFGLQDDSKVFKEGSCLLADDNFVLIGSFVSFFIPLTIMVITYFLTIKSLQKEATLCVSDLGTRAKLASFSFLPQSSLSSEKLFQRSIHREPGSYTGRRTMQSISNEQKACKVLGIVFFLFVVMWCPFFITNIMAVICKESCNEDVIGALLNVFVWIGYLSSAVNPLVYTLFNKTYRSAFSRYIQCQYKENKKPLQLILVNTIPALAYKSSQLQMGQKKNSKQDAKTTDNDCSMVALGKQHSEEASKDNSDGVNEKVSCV
Chain of KiSS-1 receptor (Homo sapiens) (Q969F8 whole entry, looked up): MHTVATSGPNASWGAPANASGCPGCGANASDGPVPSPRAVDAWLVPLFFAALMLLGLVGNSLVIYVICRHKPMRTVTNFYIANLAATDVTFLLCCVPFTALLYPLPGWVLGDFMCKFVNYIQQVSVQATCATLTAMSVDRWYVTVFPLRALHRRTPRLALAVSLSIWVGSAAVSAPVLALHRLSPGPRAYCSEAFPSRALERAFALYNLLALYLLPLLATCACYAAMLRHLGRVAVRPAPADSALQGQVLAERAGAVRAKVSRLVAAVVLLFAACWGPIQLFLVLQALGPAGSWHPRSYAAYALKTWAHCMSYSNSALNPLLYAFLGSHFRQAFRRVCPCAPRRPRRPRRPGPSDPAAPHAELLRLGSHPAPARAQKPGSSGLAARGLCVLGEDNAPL
Chain of Muscarinic acetylcholine receptor M1 (Homo sapiens) (P11229 whole entry, looked up): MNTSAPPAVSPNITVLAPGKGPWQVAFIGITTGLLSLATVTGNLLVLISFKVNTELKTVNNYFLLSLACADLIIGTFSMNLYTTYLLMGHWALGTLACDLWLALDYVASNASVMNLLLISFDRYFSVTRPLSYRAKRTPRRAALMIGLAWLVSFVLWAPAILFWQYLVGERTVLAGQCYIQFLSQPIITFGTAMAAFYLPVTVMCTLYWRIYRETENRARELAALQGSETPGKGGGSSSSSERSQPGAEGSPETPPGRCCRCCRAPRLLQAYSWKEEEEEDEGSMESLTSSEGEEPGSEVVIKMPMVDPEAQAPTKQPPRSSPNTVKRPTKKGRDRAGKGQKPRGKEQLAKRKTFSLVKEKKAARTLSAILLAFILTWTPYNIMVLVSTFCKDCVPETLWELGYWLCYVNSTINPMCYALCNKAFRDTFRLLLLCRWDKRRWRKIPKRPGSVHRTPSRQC

Regarding `CCCCOC(=O)C(C)O` (configuration not stated), the Potency entry in assay [1], in assay [2], in assay [5], in [6], in assay [7] and in assay [8] was “inactive” in each case. For the same compound, the Potency entry in assay [9], in [10], in assay [11], in assay [12], in [13] and in assay [14] was “inactive” each time. In addition, the Potency result in assay [15] and in assay [16] was “inactive” in each case. Besides, the result in assay [3] and in assay [4] was inactive.

For `CN1CN(C)CN(C)C1`, the Potency result in [1], in assay [2], in assay [5], in assay [6], in assay [7] and in assay [8] was “inactive” throughout. In addition, the Potency entry in [17], in assay [10], in assay [18], in assay [13], in assay [19] and in assay [14] was “inactive” each time. Besides, the Potency result in [15] and in [16] was “inactive” each time. For the same compound, the outcome in [3] and in assay [4] was inactive.

In the case of `COc1ccc(N)c([N+](=O)[O-])c1`, the Potency result in [1], in [2], in [5], in [6], in assay [8] and in assay [20] was “inactive” in each case. The Potency entry in [9], in assay [17], in assay [10], in [18], in [11] and in [12] was “inactive” in each case. Moreover, the Potency result in [13], in assay [19] and in assay [15] was “inactive” each time. For the same compound, the result in assay [3] and in [4] was inactive.

`Nc1nc(-c2ccccc2)c(Br)c(=O)[nH]1`: the Potency entry in [1], in assay [2], in assay [5], in assay [6], in assay [7] and in [9] was “inactive” each time. Also, the Potency result in assay [17], in assay [10], in assay [18], in assay [11], in [12] and in [19] was “inactive” in each case. Further, the Potency result in assay [14], in assay [15] and in assay [16] was “inactive” each time. Further, the outcome in [3] and in assay [4] was inactive.

With `O=C1CC2(CCCC2)CC(=O)N1CCNCC1COc2ccccc2O1` (configuration not stated), the Potency result in assay [1], in assay [2], in assay [5], in assay [6], in assay [7] and in assay [8] was “inactive” throughout. The Potency entry in assay [18], in assay [11], in assay [19] and in [14] was “inactive” throughout. The result in [3] and in assay [4] was inactive. The Potency in assay [16] is 0.75 µM (active).

In the case of `CCCCC(CC)COC(=O)c1ccccc1O` (configuration not stated), the Potency result in assay [1], in [2], in assay [5], in assay [6], in [7] and in assay [20] was “inactive” throughout. Besides, the Potency entry in assay [9], in assay [17], in assay [10], in assay [18], in [11] and in assay [12] was “inactive” each time. For the same compound, the Potency entry in [13], in assay [19], in assay [15] and in assay [16] was “inactive” each time. Also, the outcome in assay [3] and in assay [4] was inactive.

Consider `CN1C[C@H](C(=O)N[C@]2(C)O[C@@]3(O)[C@@H]4CCCN4C(=O)[C@H](Cc4ccccc4)N3C2=O)C[C@@H]2c3cccc4[nH]cc(c34)C[C@H]21`, for which the Potency entry in assay [1], in [2], in assay [5], in assay [6], in [7] and in [20] was “inactive” each time. The Potency result in assay [9] was “inactive”. The result in assay [3] and in [4] was inactive. The Potency in [15] was 0.022 µM (active).

For the compound `Cc1ccc(-n2[nH]c(C)c(N=Nc3cccc(-c4cccc(C(=O)O)c4)c3O)c2=O)cc1C`, in [1], the Potency was 26.6 µM (active). Besides, the Potency entry in assay [2], in assay [5], in [6], in assay [8], in [20] and in assay [10] was “inactive” each time. The Potency entry in assay [18], in assay [11], in assay [13], in assay [19], in assay [15] and in assay [16] was “inactive” in each case. Besides, the outcome in assay [3] and in assay [4] was inactive.
